Assay results taken from PubChem BioAssay (NCI).
The panel holds about 83,000 compounds, 20% with a hit somewhere; the sample as a whole holds those more often.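 Single-dose data. Exposure time 48 hours. Values below 10 considered active.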 Unmarked numbers belong to inactive results. Active and inactive are the calls of the source.

Legend:
Assay in all cases: NCI-60 one-dose screen, 48 h (100 = growth as untreated, 0 = no growth, -100 = all killed)
SK-MEL-2 melanoma = conditions: 10 µM
EKVX NSCLC = conditions: 10 µM unless noted
SN12C renal = conditions: 10 µM unless noted
UO-31 renal = conditions: 10 µM unless noted
TK-10 renal = conditions: 10 µM unless noted
ACHN renal = conditions: 10 µM unless noted
A498 renal = conditions: 10 µM unless noted
CCRF-CEM leukemia = conditions: 10 µM unless noted
MOLT-4 leukemia = conditions: 10 µM unless noted
SR leukemia = conditions: 10 µM unless noted
RPMI-8226 leukemia = conditions: 10 µM unless noted
OVCAR-8 ovarian = conditions: 10 µM unless noted
OVCAR-5 ovarian = conditions: 10 µM unless noted
OVCAR-4 ovarian = conditions: 10 µM unless noted
SK-OV-3 ovarian = conditions: 10 µM unless noted
IGROV1 ovarian = conditions: 10 µM unless noted
OVCAR-3 ovarian = conditions: 10 µM unless noted
NCI/ADR-RES ovarian = conditions: 10 µM unless noted
HS 578T breast = conditions: 10 µM

Compound | growth (SK-MEL-2 melanoma) | growth (EKVX NSCLC) | growth (SN12C renal) | growth (UO-31 renal) | growth (TK-10 renal) | growth (ACHN renal) | growth (A498 renal) | growth (CCRF-CEM leukemia) [%] | growth (MOLT-4 leukemia) [%] | growth (SR leukemia) [%] | growth (RPMI-8226 leukemia) | growth (OVCAR-8 ovarian) [%] | growth (OVCAR-5 ovarian) | growth (OVCAR-4 ovarian) | growth (SK-OV-3 ovarian) | growth (IGROV1 ovarian) | growth (OVCAR-3 ovarian) | growth (NCI/ADR-RES ovarian) | growth (HS 578T breast) [%]
c1ccc2c(c1)CCN(NCCN1CCCC1)C2 | 91.5% | 86.4% | 94.8% | 75% | 96.6% | 89% | 87.7% | 79.3 | 99.4 | 103 | 95.5% | 101 | 94.7% | 106% | 84.6% | 96.3% | 99.9% | 96.1% | 
C=CC[n+]1c(/C=C/C=C2\N(C)c3ccccc3C2(C)C)sc2ccc(OC)cc21 | -13.4% (active) | 10.9% | 11.7% | 13.7% | 32.8% | 10.8% | 17.7% | 21.5 | 10.2 | 11.7 | 1.33% (active) | 12.2 | 22.4% | 25.1% | -13.8% (active) | 40.9% | 13.3% | 71.7% | 53.6
COC(=O)C1=C(C(=O)OC)C23C=C(C)C1C2=C(C)C1(CC1)[C@@](C)(O)C3=O (some centres undefined) | -54.6% (active) | -6% (active) | 9.49% (active) | -28% (active) | -6.99% (active) | 3.21% (active) | -44% (active) | 66.5 | 73.6 | 66.6 | 92.3% | 12.7 | -3.58% (active) | 1.65% (active) | -21.6% (active) | 3.08% (active) | -2.36% (active) | -3.49% (active) | 23.2
COc1ccc(C2CC(=O)c3c(O)c(OC)c(OC)c(OC)c3O2)cc1O (centres undefined) | 48.8% | 50.4% | 45.4% | 51.6% | 70.6% | 40.4% |  | 24.2 | 22 | 22.7 | 34.3% | 26.8 | 81.1% | 47.9% | 40% | 48.2% | -5.96% (active) | 3.97% (active) | 14.8
